Out of some 48,000 compounds screened, about 13,000 (27%) showed an effect of 50% or more. This is one part of the list.
Test system: Wolbachia pipientis
Assay: Anti-Wolbachia Cell-Based Screen
Assay type: functional
Parameters: scale not given: in the data most compounds retested in dose-response had high values
Conditions: 5 µM

SMILES | Percent Effect
CCC(CNS(C)(=O)=O)Oc1ccccc1F (configuration not stated) | -7.569%
O=S(=O)(N1CCCC1)N1CCCCC1CCc1ccccc1 (configuration not stated) | 1.463%
CN(Cc1nc2ccccc2[nH]1)C(=O)C(C)(C)n1cc(Cl)cn1 | 2.79%
O=C(O)C(F)(F)F.O=C(O)C(F)(F)F.c1csc(CN2CCC3(CC2)CCN(CC2CCOCC2)C3)n1 | -8.285%
Cc1nc(NC(=O)c2cccnc2N2CCOCC2)sc1C | -47.07%
Cc1nc(S(=O)(=O)NCCC(=O)NCc2ccc(C#N)cc2)cn1C | -22.12%
CN(Cc1noc(C2CC2)n1)C1CCN(Cc2ccncc2)C1 (configuration not stated) | -0.4709%
CCOCCNC(=O)c1cnc(Sc2nccn2C)c(Cl)c1 | 13.89%
N#Cc1ccc(OC2CCN(C(=O)c3ccccc3Cl)CC2)nc1 | -3.988%
Cc1nc(-c2ccccc2)ccc1C(=O)N1CCN(CCO)CC1 | 1.858%
Cc1cc(C(=O)NCc2ccc(F)cc2)c2c(C3CCCN3)noc2n1 (configuration not stated) | 101.4%
CCc1nccn1C1CCCN(C(=O)c2cccc3c2OCO3)C1 (configuration not stated) | 115.7%
COc1ccc2nnc(CCC(=O)Nc3nc4c(s3)CCC4)n2n1 | 122.5%
O=C(c1ccon1)N1CCc2ncnc(NCc3cccnc3)c2CC1 | -8.818%
O=S(=O)(c1cc(F)ccc1F)n1cc(Cl)cn1 | 95.85%
Cc1cc(Cl)cc(C)c1CNC1CCN(CC(=O)N(C)C)CC1 | -21.25%
Cc1cnc(NC(=O)c2cccc(CN(C)Cc3ncccc3C)c2)s1 | 0.1885%
OC(CN(Cc1ccccc1)Cc1ccncc1)c1cccs1 (configuration not stated) | 13.62%
CCN1CCC(NC(=O)Cc2csc(C(C)(C)C)n2)CC1 | 4.843%
NC(=O)C1(Cc2ccc(-c3ccccc3)cc2)CCNC1 (configuration not stated) | 156.4%
O=S(=O)(C1CC1)N1CCc2c(CN3CCOCC3)cncc2C1 | 82.99%
Cc1ccc(O)c(C(=O)N2CCOCC2c2c(C)nn(C)c2C)c1 (configuration not stated) | 110.1%
COCC1c2nnn(C)c2CCN1C(=O)c1ccc(OC)c(F)c1 (configuration not stated) | 111.1%
COCCN1CCC(CNC(=O)C2(NC(C)=O)CCCCC2)CC1 | 17.17%
CN(C)C(=O)C1CN(Cc2ccc(C#N)cc2)c2ccccc2O1 (configuration not stated) | -2.727%
CCC(=O)N1CCc2c(O)nc(C3CCCCN3C(=O)C3CC3)nc2C1 (configuration not stated) | 88.1%

SMILES | Percent Effect
CC(C)(C)c1cnc(CN2C(=O)CC3(CCSC3)C2=O)o1 (configuration not stated) | -9.013%
CC(=O)NCC1CCN(c2cc(C(C)C)nc3ccnn23)CC1 | -0.4994%
Cc1noc(C)c1CN1CCc2ncc(Cn3cccn3)n2CC1.O=C(O)C(F)(F)F | -5.332%
c1cnc(NCc2noc3c2CN(C2CCOC2)CC3)nc1 (configuration not stated) | -0.4343%
c1cnn(CC2CN(Cc3csc(-c4ccsc4)n3)CCO2)c1 (configuration not stated) | -6.772%
Cc1nn(C)c(C)c1C1CCCN1c1ncnc2c1CCC2 (configuration not stated) | 10.31%
COc1cccc(CN2CCN(c3cccc(C(C)C)n3)CC2)c1F | 77.06%
CN1C(=O)CC2(CCN(S(=O)(=O)C3CC3)CC2)c2ccccc21 | 18.32%
Cc1cn2c(n1)CCC(NS(=O)(=O)c1cc(C)sc1C)C2 (configuration not stated) | -1.827%
O=C(c1ccccc1)C1CCN(c2cncc(-n3cccn3)n2)CC1 | 6.831%
Cc1ncsc1-c1nnc(C2CCN(Cc3ccccc3Cl)CC2)o1 | 122.3%
CC(=O)N1CCC(c2cc(C(F)(F)F)nc3nccn23)CC1 | 113.6%
Cc1n[nH]c(=O)c2c(NC(=O)CN3CCOC(C)C3)oc(C)c12 (configuration not stated) | 0.9329%
COc1cccc2ccc(CN3CCN(c4ncccc4C)CC3)nc12 | 2.179%
CN(C)C(=O)[C@H]1C[C@H]2OCC[C@H]2N(Cc2ccc(F)cc2)C1.O=C(O)C(F)(F)F | -2.638%
C[C@@H]1CN(C2CCN(c3ccccc3F)CC2)CC[C@]1(C)O | -26.42%
CC(=O)N1CCCc2cc(NC(=O)NCCc3cnn(C)c3)ccc21 | -10.98%
COc1cc2c(cc1CNCc1cccnc1-n1cccn1)OC(C)C2.Cl (configuration not stated) | 12.76%
CN(C)C1(CNC(=O)C/C=C/c2ccc(F)cc2)CCOCC1 | 1.504%
CN(C)CCOCC1CN(Cc2ccccn2)Cc2nnn(C)c21.O=C(O)C(F)(F)F.O=C(O)C(F)(F)F.O=C(O)C(F)(F)F (configuration not stated) | 99.25%
CC(C)(C)c1n[nH]c(C2CN(C(=O)CCC3CC3)CCO2)n1 (configuration not stated) | -7.383%
CCOC(C)c1nc(CN2CCN(CC(F)F)CC2)cs1 (configuration not stated) | -28.37%
CCc1c(C)nc2cc(C3CCN(Cc4cccnc4)C3)nn2c1O (configuration not stated) | 85.92%
c1cc2c(cc1CSCc1noc(C3CC3)n1)OCCO2 | 98.07%
CCCc1nncn1-c1cc(OC)ccc1OC | -4.578%
CSCC(C)CNC(=O)N1CCSC(C)(C)C1 (configuration not stated) | -11.84%

From ChEMBL document CHEMBL3988442, “University of Dundee, Small-Polar-MMV Screening Library” (2021)
